Drawing on PubChem BioAssay (NCI), this text covers growth for seven compounds.

Molecules are shown by their SMILES. Compounds without any hit were thinned out: in the full panel of roughly 83,000, 20% have a hit.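 A percent growth of 40 corresponds to 60% growth inhibition; 0 means no net growth; -100 means all cells died. Active threshold: below 10.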 Unmarked numbers belong to inactive results. Activity calls are given as the source filed them.

Common to all, as to experiment: NCI-60 one-dose screen, 48 h (100 = growth as untreated, 0 = no growth, -100 = all killed)
Settings in all cases: 10 µM unless noted

The subject of assay [1] is HCT-15 colon.
Assay [2] has as its system HT29 colon.
Assay [3] relates to SNB-75 CNS.
Assay [4] concerns SNB-19 CNS.
The test system of assay [5] is U251 CNS.
Assay [6] has as its system PC-3 prostate.
In assay [7] the test system is SK-MEL-5 melanoma.
Assay [8] has as its system UACC-62 melanoma.
The test system of assay [9] is LOX IMVI melanoma.
Assay [10] has as its system SK-MEL-28 melanoma.
In assay [11] the test system is SK-MEL-2 melanoma.
The subject of assay [12] is EKVX NSCLC.
Assay [13] has as its system SN12C renal.
In assay [14] the test system is UO-31 renal.
Assay [15] has as its system TK-10 renal.
Assay [16] has as its system ACHN renal.
Assay [17] deals with CAKI-1 renal.
Assay [18] deals with CCRF-CEM leukemia.
The test system of assay [19] is MOLT-4 leukemia.

In the case of `CCSCC1CC(O)(c2ccccc2)CC(c2ccc(F)cc2)O1` (stereo not drawn), the growth was 17.4% in assay [1]; 2.51% (active) in assay [2]; 33.1% in assay [3]; 36.1% in [4]; 20.8% in [5]; 9.83% (active) in assay [6]. Moreover, the growth in assay [7] was -36% (active); in [8] it was 29.2%; in assay [9], 4.29% (active); in [10], 26.9%; in assay [11] it was 4.62% (active); in [12], 15.2%. In addition, the growth was -68.9% (active) in [13]; 28.6% in [14]; 21.9% in assay [15]; 3.1% (active) in assay [16]; -25.2% (active) in [17]; 22.9% in assay [18]. Further, the growth in assay [19] is -11.9% (active).

For the compound `CCNC(=O)Oc1ccc(/C(=C(\C)c2ccccc2)c2ccc(OCCN(CC)CC)cc2)cc1`, the growth in assay [1] was 16.5%; in [2], 15.3%; in assay [3] it was 78.5%; in assay [4], 86.9%; in [5], 68.2%; in assay [6], 70.8%. The growth was 34.4% in assay [7]; 59.1% in assay [8]; 65.3% in [9]; 63.3% in assay [10]; 97.6% in assay [11]; 96% in [12]. The growth in assay [13] is 82.1%; in assay [14], 61.6%; in [15] it was 95.6%; in [16], 102%; in assay [17] it was 59.3%; in assay [18] it was 84%. Moreover, the growth in [19] is 76.2%.

`COc1ccc2c(c1)C(=O)CC(c1ccccc1OC)O2` (stereo not drawn): the growth in [1] was 93.1%; in [2], 107%; in assay [3], 80.4%; in [4] it was 98.8%; in [5] it was 98.4%; in assay [6], 104%. Also, the growth in assay [7] is 98.7%; in [8], 85.8%; in assay [9], 89.3%; in assay [10], 106%; in [11], 102%; in [12], 73.2%. Further, the growth was 94.6% in [13]; 96.9% in assay [14]; 169% in assay [15]; 101% in assay [16]; 89.2% in [17]; 109% in [18]. Also, the growth in assay [19] is 81%.

For `CCOC(=O)[C@@H]1CCCN(S(=O)(=O)c2ccc(S(=O)(=O)N(CC)CC)c(F)c2)C1`, the growth is 84.4% in assay [1]; 83% in assay [2]; 90.9% in assay [3]; 69.2% in assay [4]; 82.2% in assay [5]; 84% in assay [6]. For the same compound, the growth in assay [7] is 18.8%; in [8], 59.4%; in assay [9], 62.2%; in assay [10] it was 93.4%; in assay [11] it was 62.6%; in [12] it was 46.9%. Moreover, the growth in [13] was 85.4%; in assay [14], 69%; in [15], 81.4%; in assay [16] it was 75%; in [17], 64.1%; in [18], 85.1%. In assay [19], the growth was 79.4%.

For `CNCCn1c(=O)c2cc(OC)c(OC)cc2c2ccc3cc4c(cc3c21)OCO4`, the growth in [1] was 17.3%; in assay [2] it was 2.8% (active); in [3] it was -0.403% (active); in assay [4], 8.32% (active); in assay [5], 5.74% (active); in [6] it was 8.41% (active). In addition, the growth is -60.7% (active) in assay [7]; -79.7% (active) in assay [8]; -46.1% (active) in assay [9]; -34.2% (active) in [10]; -76.1% (active) in [11]; -6.68% (active) in assay [12]. The growth in assay [13] is 2.31% (active); in [14], -66.4% (active); in assay [15], -68.9% (active); in assay [16] it was -76% (active); in assay [17] it was -84.9% (active); in [18] it was -1.64% (active). Also, in assay [19], the growth was -10.3% (active).

Consider `CNC(=O)c1cncc(Cn2nc(C)c(NC(=O)c3ccc(COc4ccc(C(F)(F)F)cc4C)cc3)c2C)c1`, for which the growth in [1] was 74.7%; in assay [2] it was 56.5%; in assay [3], 77.7%; in assay [4] it was 56.6%; in assay [5], 63.7%; in assay [6], 53.9%. Besides, the growth is 7.09% (active) in assay [7]; 64.7% in [8]; 64.3% in assay [9]; 81.6% in [10]; 48.8% in [11]; 46.5% in assay [12]. Besides, the growth is 69.1% in [13]; 58.6% in assay [14]; 61.9% in assay [15]; 62% in assay [16]; 60% in assay [17]; 69% in [18]. Further, the growth in assay [19] was 41.7%.

As for `COc1cc2nc(-c3ccc(Cl)cc3)cc(OCCCN3CCCCC3)c2cc1OC`, the growth in assay [1] is 17.4%; in assay [2], 18.1%; in assay [3], 18.2%; in assay [4] it was 70.5%; in assay [5], 48.7%; in assay [6], 42.9%. For the same compound, the growth in assay [7] is -18.5% (active); in assay [8], -32.6% (active); in assay [9] it was -45.2% (active); in assay [10], 60%; in assay [11], 65.7%; in [12] it was 66.2%. The growth in [13] is 41.8%; in assay [14], 41.8%; in assay [15], 89.9%; in [16], 34%; in [17], 0.0525% (active); in [18] it was 49%. Besides, in [19], the growth is 37.1%.
